Results filed as inconclusive are left out. Activity calls are given as the source filed them. Calls follow the shape of the dose curve; as a rule, active = well fitted inhibition curve with a large enough effect; inconclusive = small, poorly fitted or top-dose-only effect, or effect the other way; inactive = flat fitted curve, though single readings scatter.
Each compound was assayed against Ubiquitin carboxyl-terminal hydrolase 2 (Homo sapiens) (UniProt O75604) (assay: Ub-rhodamine 110 based assay for inhibitors Ubiquitin-specific Protease USP2a). Details: USP2a Ub-rhodamine110 cleavage, fluorescence; series mostly up to 38.3 µM; activity change, negative = inhibition: at the top concentration.
In short: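 5 nM USP2a preincubated with compounds for 30 min at RT in 20 mM Tris-HCl pH 8.0, 2 mM CaCl2, 2 mM beta-mercaptoethanol, 0.05% CHAPS. Cleavage of 150 nM Ub-rhodamine 110 read kinetically (Ex 485/Em 531) for 7 min.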
% is scaled to controls: 0 for no effect and ±100 for the full control effect; potency is read from the fitted curve at half-maximal effect.
Also: nearly all actives have a fitted effect of over 50% in size.

Ubiquitin carboxyl-terminal hydrolase 2 (Homo sapiens), sequence (O75604 whole entry, looked up): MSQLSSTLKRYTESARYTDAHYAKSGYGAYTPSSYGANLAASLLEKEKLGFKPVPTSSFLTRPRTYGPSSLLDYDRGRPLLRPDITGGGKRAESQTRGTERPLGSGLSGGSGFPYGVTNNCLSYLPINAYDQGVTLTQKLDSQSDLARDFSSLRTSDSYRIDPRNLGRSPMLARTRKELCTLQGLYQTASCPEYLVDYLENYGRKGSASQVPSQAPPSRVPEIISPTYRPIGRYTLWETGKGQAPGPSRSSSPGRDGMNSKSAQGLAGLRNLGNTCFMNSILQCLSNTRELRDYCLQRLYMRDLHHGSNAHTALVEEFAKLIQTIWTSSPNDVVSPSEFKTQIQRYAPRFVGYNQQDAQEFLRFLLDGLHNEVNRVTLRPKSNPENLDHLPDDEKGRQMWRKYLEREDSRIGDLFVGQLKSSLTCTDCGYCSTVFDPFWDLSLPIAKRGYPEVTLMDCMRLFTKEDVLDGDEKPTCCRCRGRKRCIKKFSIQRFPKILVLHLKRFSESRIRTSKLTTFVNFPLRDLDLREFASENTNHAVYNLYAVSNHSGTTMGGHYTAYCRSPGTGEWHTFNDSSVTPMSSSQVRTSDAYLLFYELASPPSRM

Activity change, negative = inhibition, inactive:
Cn1c(C(=O)N2CCN(Cc3ccc4c(c3)OCO4)CC2)cc2sccc21 5.73%
CCCCCCCCCCOC(=O)Cn1c(COc2ccccc2C)[n+](C)c2ccccc21 -27.5%
O=C(c1ccccc1N(Cc1ccccc1)S(=O)(=O)c1ccccc1)N1CCOCC1 -4.89%
O=C(c1ccc(CS(=O)(=O)c2ccc(Br)cc2)o1)N1CCCC1 -8.3%
CC(C)c1ccc(CCNC(=O)c2ccc([N+](=O)[O-])cc2)cc1 -3.75%
O=C(Nc1ccccc1)c1cc(Cl)nc2ccccc12 -4.81%
O=C(c1ccco1)N1CCN(C(c2cccs2)c2sc3ncnn3c2O)CC1 (centres undefined) -4.24%

Potency, active:
O=[N+]([O-])c1cc(-c2ccc(/C=N\n3cnnc3)o2)cc([N+](=O)[O-])c1 11.2 µM
Cc1noc(/C=C/c2ccco2)c1S(=O)(=O)N1CCC(C(=O)N2CCc3ccccc3C2)CC1 7.94 µM
